Screens as filed in PubChem.
Most compounds without a hit are left out; they make up all but 3.8% or so of the library.
Mdm2-MdmX inh: disrupts the human Mdm2-MdmX interaction | O15151+Q00987 | SaOS-2 split-luciferase Mdm2/MdmX complementation, luminescence | 3% of 330,000 active | inhibition, % at 8 µM;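 active means inhibition of at least 50% at 8 µM in the primary screen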
Target sequence (O15151 whole entry, looked up): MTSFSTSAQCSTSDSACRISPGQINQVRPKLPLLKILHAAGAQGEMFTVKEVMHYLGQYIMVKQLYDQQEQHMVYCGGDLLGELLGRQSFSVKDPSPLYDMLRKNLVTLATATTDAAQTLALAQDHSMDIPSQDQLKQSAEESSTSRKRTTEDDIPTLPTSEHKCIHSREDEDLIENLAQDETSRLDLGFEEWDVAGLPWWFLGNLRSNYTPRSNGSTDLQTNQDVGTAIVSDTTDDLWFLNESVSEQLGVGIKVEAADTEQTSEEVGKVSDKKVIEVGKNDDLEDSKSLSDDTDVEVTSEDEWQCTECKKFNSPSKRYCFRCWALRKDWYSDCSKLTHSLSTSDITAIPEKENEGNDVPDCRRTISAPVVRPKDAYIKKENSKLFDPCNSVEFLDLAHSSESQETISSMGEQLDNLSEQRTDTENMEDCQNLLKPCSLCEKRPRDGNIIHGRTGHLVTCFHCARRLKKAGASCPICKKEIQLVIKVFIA
Target sequence (Q00987 whole entry, looked up): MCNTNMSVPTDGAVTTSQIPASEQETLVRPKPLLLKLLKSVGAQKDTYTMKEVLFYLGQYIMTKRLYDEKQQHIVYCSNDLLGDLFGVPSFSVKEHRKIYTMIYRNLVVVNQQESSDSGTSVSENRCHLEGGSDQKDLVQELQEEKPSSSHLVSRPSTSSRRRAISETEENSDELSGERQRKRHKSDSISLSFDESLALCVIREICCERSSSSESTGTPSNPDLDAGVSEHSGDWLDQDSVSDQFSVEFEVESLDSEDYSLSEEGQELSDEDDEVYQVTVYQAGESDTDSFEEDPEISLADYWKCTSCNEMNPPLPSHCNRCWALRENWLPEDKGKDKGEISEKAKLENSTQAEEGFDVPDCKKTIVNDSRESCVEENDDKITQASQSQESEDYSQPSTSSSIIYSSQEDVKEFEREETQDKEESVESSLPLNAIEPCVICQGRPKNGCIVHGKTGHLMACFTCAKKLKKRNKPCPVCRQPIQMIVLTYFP
697 NFkB inh: lowers PMA/ionomycin-induced NF-kB signal in 697 B cells | 697 B-cell NF-kB luciferase reporter, 16 h | inhibition, % at 4 µM | 0.33% of 330,000 active | AID 435022; in the data active means inhibition above about 35%
Gli-Sufu block: antagonists of Gli-Sufu signaling; Sufu-KO-LIGHT fibroblasts, Gli luciferase reporter luminescence; 0.74% of 340,000 active; AID 588413; inhibition, % at 5 µM;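 active means inhibition above about 55%, limit read from the data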
Shn3 3UTR inh: Schnurri-3 reporter inhibition in Clone20 osteoblasts; AID 588674; inhibition, % at 12.5 µM; 0.52% of 360,000 active; Clone20 osteoblast Shn3 3'UTR firefly luciferase, 24 h;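 active means mean inhibition of at least 75% with every replicate also reaching 75%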
Jurkat NFkB inh: inhibitors of the PMA/ionomycin-induced NF-kB reporter in Jurkat cells. AID 435003. inhibition, % at 4 µM. PMA/ionomycin-induced NF-kB luciferase reporter, luminescence. 0.53% of 330,000 active; in the data active means inhibition above about 50%
Mdm2-MdmX conf: human Mdm2/MdmX binding inhibition, confirmed | shares compounds with Mdm2-MdmX inh | luminescent assay | inhibition, % at 8 µM | 55% of 10,000 active; in the data active means inhibition above about 40%
Full FLuc ctr: inhibits full-length luciferase, flagging false Mdm2/MdmX hits | shares compounds with Mdm2-MdmX inh | SaOS-2 full-length luciferase counterscreen, luminescence | inhibition, % at 8 µM | 77% of 6,200 active;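 active means mean inhibition at 8 µM reaching about 37%, which flags the compound as non-specific, limit read from the data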;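 further: p53-null SaOS-2 cells with luciferase driven by a doxycycline-inducible promoter; compound on cells about two nights before reading with doxycycline added after day one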
A number is an active result; – = inactive; ? = inconclusive; · = no result given.

SMILES	Mdm2-MdmX inh	697 NFkB inh	Gli-Sufu block	Shn3 3UTR inh	Jurkat NFkB inh	Mdm2-MdmX conf	Full FLuc ctr
CC1=CC2=NC(=O)/C(=C\c3ccc(-c4cccc(Cl)c4)o3)C(=N)N2O1	–	–	–	–	–	·	·
O=[N+]([O-])c1ccc(-c2nc(-c3cccs3)c(-c3cccs3)[nH]2)cc1	55.7	–	–	–	–	–	·
CC(=O)Nc1ccc(S(=O)(=O)N(C)c2ccc(OCC(=O)NCCc3ccccc3F)cc2)cc1	·	·	–	–	·	·	·
COCCCn1c(=O)/c(=C/c2ccccc2OC(F)F)s/c1=C(\C#N)C(=O)NCCOC	·	·	–	–	·	·	·
CN1c2ccccc2C(C)(C)C12C=Nc1c(cc(N3CCOCC3)c3ccccc13)O2 (centres undefined)	59	–	–	·	–	–	·
CC[C@H](C)[C@@H](CN[C@H](C)CNC)NCCC(c1ccccc1)c1ccccc1	98.9	–	–	–	–	93.4	–
O=C(Nc1ccccc1O)c1ccc(NS(=O)(=O)c2cccc3cccnc23)cc1	77	–	–	–	–	–	·
O=C(Cn1ccnc1[N+](=O)[O-])NCCO	·	·	·	–	·	·	·
O=C(OCC(=O)N1CCC(Cc2ccccc2)CC1)c1cc(Br)ccc1O	–	–	–	–	–	·	·
CC(C)c1ccc(NC(=O)CCCN2C(=S)NC(C)(C)CC2C)cc1 (centres undefined)	–	–	–	–	–	·	·
COc1ccc(NC(=O)c2cc3c(=O)n(C)c4ccccc4c3n2C)cc1OC	59	–	–	–	–	–	·
Cc1cccc(OCC(O)Cn2c(=N)n(CCN3CCCCC3)c3ccccc32)c1 (centres undefined)	53	–	–	–	–	46	61
CCSc1nc2ccccc2n1CC(N)=O	–	–	–	–	–	·	·
Cc1ccc(-c2csc3ncnc(Sc4nnc(CN5CCCCCC5=O)o4)c23)cc1	83.4	–	–	–	–	100.2	–
CCN1C(=O)[C@H]2[C@@H](c3ccc(-c4ccc(Cl)c(Cl)c4)cc3)N3CCCC[C@@]3(C(=O)OC)[C@H]2C1=O	65.6	–	–	–	–	–	·
O=C1/C(=C/c2cccc([N+](=O)[O-])c2)CCc2ccccc21	–	–	–	–	–	·	·
O=C(NCCc1ccccc1)C1CCC(=O)N(CCCN2CCCC2=O)C1 (centres undefined)	–	–	–	–	–	·	·
COc1ccc(S(=O)(=O)c2snnc2C)cc1	–	–	–	–	–	·	·
Cc1ccc(/C(=N\O)c2oc3c(C)c4oc(=O)cc(C)c4cc3c2C)cc1	74	–	–	–	–	–	·
Oc1cc(NCc2ccc(F)cc2)cc2cccnc12	56	–	–	–	–	–	·
CC1CCCC(C)N1/N=C/c1ccc(C(=O)O)cc1 (centres undefined)	–	–	–	–	–	·	·
COc1cc(C(=O)/C=C/c2cccnc2)c([N+](=O)[O-])cc1OC	54.6	–	–	–	–	–	·
COc1cc(/C=C2/SC(=O)N(Cc3ccccc3Cl)C2=O)ccc1OCc1ccncc1	50.7	–	–	–	–	–	·
OC(CNCC(c1ccc(Cl)cc1Cl)c1c[nH]c2ccccc12)c1ccccc1 (centres undefined)	97.4	–	–	–	–	80.0	46.2
Cc1cc2oc(=O)c(CC(=O)NCCCN(C)C)c(C)c2c2occ(C(C)(C)C)c12	94	–	–	·	–	76	41
SMILES	Mdm2-MdmX inh	697 NFkB inh	Gli-Sufu block	Shn3 3UTR inh	Jurkat NFkB inh	Mdm2-MdmX conf	Full FLuc ctr
CCCCNc1nc2ccccc2n1CC(=O)Nc1c(C)cccc1CC	–	–	–	–	–	·	·
CC(=O)c1c(C)[nH]c(C(=O)NC2CCSc3ccccc32)c1C (centres undefined)	56	–	–	–	–	–	·
O=C(CCN1C(=O)/C(=C\c2ccccc2)SC1=S)Nc1ccc(C(=O)O)cc1	–	–	–	–	–	·	·
COc1ccc(C)cc1-n1nnnc1SCc1nc(N)nc(N(C)C)n1	·	·	·	–	·	·	·
COc1ccccc1NC(=O)CSc1nc2n[nH]c(C)c2c(=N)n1-c1ccccc1Cl	67.6	–	–	–	–	41.3	70.5
CC(=O)Nc1cccc(NC(=O)Nc2cccc(F)c2)c1	–	–	–	–	–	·	·
COc1ccc(NC(=O)c2nnn(CC(=O)Nc3ccc4c(c3)OCO4)c2N)c(OC)c1	52	–	–	–	–	–	·
COc1cccc(CN(C)CCCn2ccc(NC(=O)OCc3ccccc3)nc2=O)c1	·	·	–	–	·	·	·
O=C(Cc1ccc([N+](=O)[O-])cc1)N1N=C(c2ccncc2)CC1(O)C(F)(F)F (centres undefined)	–	–	–	–	–	·	·
N#Cc1c(N)nc(Sc2ccc(Cl)cc2)c(C#N)c1-c1ccccc1Cl	80	–	–	–	–	48	51
CCc1ccc(NC(=O)CN2CCN(c3ccc(OC)cc3)CC2)cc1	·	·	–	–	·	·	·
Cc1ccc(COC(=O)CN2C(=O)NC3(CCCCC3C)C2=O)cc1 (centres undefined)	–	–	–	–	–	·	·
Cc1ccc(S(=O)(=O)N(C)c2ccccc2C(=O)Nc2c(F)cccc2F)cc1	–	–	–	–	–	·	·
Cc1cccc(CS(=O)(=O)c2ncc(Cl)c(C(=O)NCc3ccccc3)n2)c1	83.1	–	–	95.3	–	65.7	–
Cc1ccc(CONC(=O)c2ccc(OC(F)F)cc2)cc1	–	–	–	–	–	·	·
Oc1ccc(/C=N/Nc2nccnc2Cl)c(O)c1	57	–	–	?	–	73	39
CN1CC(c2ccccn2)C2(SC(=S)N(Cc3ccccc3)C2=O)C12C(=O)Nc1ccccc12 (centres undefined)	–	–	–	–	–	·	·
C=Cc1ncc(OC)c2c1[nH]c1ccccc12	100	–	–	–	–	59	–
O=c1cc(N2CCCCC2)c(-c2ccccc2)nn1Cc1c(Cl)cccc1Cl	56.3	–	–	–	–	–	·
CC1CCN(CC(O)CN2c3ccccc3Sc3ccccc32)CC1 (centres undefined)	54	–	–	–	–	–	·
Oc1ccc(Cl)cc1-c1cc(-c2ccccc2Cl)[nH]n1	–	–	–	–	–	·	·
O=C(c1ccco1)N1CCN(C(c2coc3ccc(Cl)cc3c2=O)c2nnnn2C2CCCC2)CC1 (centres undefined)	50.5	–	–	–	–	–	·
CCN1CCN(Cc2ccc(NC(=O)c3cc(NC(=O)c4cnn(-c5ccccc5)c4N)cc(OC)c3)cc2C(F)(F)F)CC1	53.0	–	–	–	–	–	·
Nc1nc(N)nc(-c2cc([N+](=O)[O-])ccc2O)n1	77	–	–	–	–	63	82
COc1ccc(C2C(C#N)=C(N)Oc3c2ccc2cccnc32)cc1OC (centres undefined)	81	–	–	–	–	78	60
CN(CCC#N)S(=O)(=O)c1cc2c3c(c1)CCN3C(=O)CC2	–	–	–	–	–	·	·
C#CCOc1ccccc1CNC1CCN(Cc2ccccc2)CC1	–	–	–	–	–	·	·
Cc1ccc(C)c(-c2nnc(NC(=O)CCS(=O)(=O)c3ccc(F)cc3)o2)c1	–	–	–	–	–	·	·
Cc1nc(-c2cccnc2)sc1C(=O)N/N=C/c1ccccc1Cl	69.7	–	–	–	–	–	·
